TLR4 MyD88 comp: TLR4-MyD88 interaction inhibition in cells. O00206+Q99836. HeLa CL3-4 TLR4/MyD88 BLA complementation, FRET ratio. inhibition, % at 8.4 µM. hit rate 0.18% among 200,000. AID 861; in the data active = inhibition above about 25%
TLR9-MyD88 block: inhibitors of human TLR9-MyD88 binding; CHO BLA complementation TLR9-MyD88, CCF4 FRET ratio; inhibition, % at 4.98 µM; hit rate 0.21% among 340,000;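 active = inhibition above the mean over all tested compounds plus 3 SD, cut at about 21% in these data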
NOD2 RIPK2 PPI: blocks binding of human NOD2 to RIPK2; O43353; CHO BLA complementation NOD2-RIPK2, CCF4 ratio; hit rate 0.38% among 360,000; inhibition, % at 4.98 µM; in the data active = inhibition above about 21%
Target sequence (O43353 whole entry, looked up): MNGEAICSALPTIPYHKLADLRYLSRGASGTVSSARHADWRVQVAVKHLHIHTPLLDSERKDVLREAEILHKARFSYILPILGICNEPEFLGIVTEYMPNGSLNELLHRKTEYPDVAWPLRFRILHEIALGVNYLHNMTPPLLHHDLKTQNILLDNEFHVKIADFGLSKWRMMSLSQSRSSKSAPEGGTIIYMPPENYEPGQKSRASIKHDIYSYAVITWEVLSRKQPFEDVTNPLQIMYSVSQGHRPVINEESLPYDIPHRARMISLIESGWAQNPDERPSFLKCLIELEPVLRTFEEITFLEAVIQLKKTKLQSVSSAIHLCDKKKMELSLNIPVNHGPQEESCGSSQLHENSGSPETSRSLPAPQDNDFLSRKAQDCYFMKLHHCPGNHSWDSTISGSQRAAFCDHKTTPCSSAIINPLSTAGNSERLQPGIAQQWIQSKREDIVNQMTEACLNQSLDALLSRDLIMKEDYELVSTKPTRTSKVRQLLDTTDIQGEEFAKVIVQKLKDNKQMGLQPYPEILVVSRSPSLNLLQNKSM
Myeloid diff MLP: myeloid differentiation induction; hit rate 1% among 360,000; calls only at 10 µM; ER-HoxA9 myeloid progenitors, lysozyme-GFP differentiation, flow cytometry;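 active = normalized GFP-positive differentiation at or above the plate's own cutoff, the solvent-only control mean plus 3 SD; inconclusive = no clear call, values can overlap the other calls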;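 also: cells exposed to compound for four days before flow analysis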
A number is an active result; . = inactive; ? = inconclusive; / = no result shown; + = active, no number. Hits are enriched below; roughly 1.5% of the tested compounds scored in any of these assays.

SMILES	TLR4 MyD88 comp	TLR9-MyD88 block	NOD2 RIPK2 PPI	Myeloid diff MLP
CCOC(=O)c1nc2cc3n(c(CC(C)C)c-2c1C)CC(C)=C3C	.	.	.	+
COc1ccc(/C=C/CN2CCN(CCc3ccccc3)C(CCO)C2)cc1 (stereo not given)	.	.	.	+
Cc1ccc(N(C)S(=O)(=O)c2ccc3c(c2)CC(C)N3C(=O)C2CC2)cc1 (stereo not given)	/	.	.	+
Cc1sc2ncnc(NCC3COc4ccccc4O3)c2c1C (stereo not given)	.	.	.	+
COc1ccc(C(=O)NC(=S)NNC(=O)c2cnccn2)cc1	.	.	.	?
COc1cccc(Nc2nc(C(N)c3ccccc3)cs2)n1 (stereo not given)	/	/	.	+
CC(C)(C)OC(=O)N1C(=O)[C@](OC(=O)c2ccccc2)(c2ccc(F)cc2)c2ccccc21	/	/	.	.
N=c1c2ccccc2nc2n1CCCCC2	/	.	.	.
Cc1nc2c3cc(F)ccc3n(Cc3ccc(F)cc3)c2s1	.	.	.	+
Cc1cc(/C=C2\SC(=S)N(C)C2=O)c(C)n1-c1ccccc1O	/	.	.	+
O=S1(=O)CC(N2CCCCC2)CN1Cc1cn(Cc2ccc(C(F)(F)F)cc2)nn1 (stereo not given)	/	/	.	.
COc1ccc(-c2nnn(CC(=O)N(Cc3cccs3)C(C)C(=O)NC3CCCC3)n2)cc1OC (stereo not given)	.	.	.	+
O=S(=O)(NCCc1csc(-c2cccnc2)n1)c1ccc2c(c1)OCCO2	.	.	.	+
C/C=C/c1cccc(-c2nc(C(=O)N3CCCCC3)cc3c2[C@@H](CCO)N(C(=O)NC(C)C)C3)c1	/	/	.	.
O=C1/C(=C\c2ccc(O)c(O)c2)SC(=S)N1Cc1ccccc1	/	.	.	+
CC(C)NC(=O)c1sc2nc(-c3cccs3)cc(-c3cccs3)c2c1N	.	/	/	/
COC(=O)/C(C#N)=C/c1ccc(-c2ccc(S(N)(=O)=O)cc2)o1	/	.	.	.
CCOC(=O)C1=C(c2ccccc2)N=c2s/c(=C\c3cc(OC)c(OC)c(OC)c3)c(=O)n2C1c1cccs1 (stereo not given)	.	22	.	.
CSC1=NSC2=NC(=O)/C(=C\c3coc4ccccc4c3=O)C(=N)N12	.	.	.	.
CC(C)CNC(=O)C1(C)CCN1C(=O)c1ccc(C(C)(C)C)cc1 (stereo not given)	/	/	.	.
COc1ccc(C2C(C(C)=O)=C(O)C(=O)N2CCCn2ccnc2)cc1OC (stereo not given)	/	.	.	.
Cc1ccc(NCc2nnc(SCC(=O)NNC(=O)Cc3ccccc3)n2C)cc1	/	.	.	+
CCCSc1cc(NCCOC(C)=O)c([N+](=O)[O-])c2nonc12	.	.	.	.
COC(=O)c1ccc(CSc2nc3c(c(=O)[nH]2)CCC3)cc1	/	/	.	.
CC(C)n1cc(-c2nc(C(=O)NN)cs2)c(=O)n(Cc2ccccc2)c1=O	/	.	.	+
SMILES	TLR4 MyD88 comp	TLR9-MyD88 block	NOD2 RIPK2 PPI	Myeloid diff MLP
CCOc1ccccc1NC(=O)Nc1ccc2c(c1)CCC2	/	.	.	+
CC(=O)c1ccc(C(=O)Nc2sc3c(c2C(N)=O)CCN(Cc2ccccc2)C3)cc1	/	.	.	+
CCN1CCN(c2ccc(S(=O)(=O)N3CCCCC3)cc2NC(=O)/C=C/c2ccc([N+](=O)[O-])cc2)CC1	/	.	.	.
Cc1ccc(C2=NN(C(=O)CSc3nccn3C)C(c3ccco3)C2)cc1 (stereo not given)	/	.	.	+
COc1ccccc1Cc1c(-c2ccc(C#N)cc2)nc2c(Cl)cc(C(F)(F)F)cn12	/	/	.	+
CCc1ccc(C2=CC(c3cc(Br)ccc3F)n3ncnc3N2)cc1 (stereo not given)	.	29	38	+
COCCOC(=O)c1cc(C(=O)c2cc(F)ccc2O)coc1=N	.	.	.	+
O=[N+]([O-])/C=C/c1c(OCc2ccccc2)ccc2ccccc12	.	27	82	.
Cc1c(C(=O)N(C)Cc2nc3ccccc3c(=O)[nH]2)oc2ccccc12	/	.	.	+
COC(=O)c1ccccc1-c1c2ccc(=N)cc-2oc2cc(N)ccc12	/	.	.	+
Cc1ccc(C[n+]2ccccc2)cc1	/	.	.	+
Cc1nc2ccc(NS(=O)(=O)c3ccc4c(c3)OCCO4)cc2s1	.	.	.	+
O=c1[nH]c(CSc2nc3ccccc3[nH]2)nc2c1cnn2-c1ccccc1	.	.	.	.
Cc1ccccc1NC(=O)c1cccc(C(=O)Nc2ccccc2C)n1	/	.	.	.
Cc1ccc(/C=C2\SC(=S)N(CCCC(=O)N3CCOCC3)C2=O)cc1	/	.	.	+
CCCOc1ccc(N)cc1N	.	.	.	+
Cc1ccc(NC(=O)CN2C(=O)S/C(=C\c3ccc(-c4cccc(C(=O)O)c4C)o3)C2=O)cc1	.	/	/	/
FC(F)(F)c1ccc(C2[C@H]3CN(Cc4cccnc4)[C@H](c4ccccc4)C34CC2(c2cccnc2)C4)cc1 (stereo not given in full)	/	.	.	.
CSc1ccc(S(=O)(=O)Nc2ccc3c(c2)OCCO3)cc1	.	.	.	+
Clc1ccc(C2[C@H]3CN(Cc4cccnc4)[C@H](c4ccccc4)C34CC2(c2cccnc2)C4)cn1 (stereo not given in full)	/	.	.	+
CCCN1CCC(=O)N([C@H](CSc2ccc(Br)cc2)Cc2ccccc2)CC1	/	.	.	+
O=c1[nH]c(=S)[nH]c2c1[C@H](CCc1cccc(Cl)c1)O[C@H](C1CC1)C2	/	/	.	.
CC[C@H](CO)Oc1cc(NCc2ccc(Cl)c(Cl)c2)c2ncn(C(C)C)c2c1	/	.	.	.
Cc1c(C(=O)NCc2cccc(C(F)(F)F)c2)sc(=O)n1Cc1cccc(F)c1	/	/	.	.
CC1(C(=O)NCc2ccccc2)CN(S(C)(=O)=O)CC(=O)N1CCc1c[nH]c2ccccc12 (stereo not given)	/	/	.	.
SMILES	TLR4 MyD88 comp	TLR9-MyD88 block	NOD2 RIPK2 PPI	Myeloid diff MLP
O=C1Cc2ccccc2C(=O)N1Cc1cccc(Cl)c1	/	.	.	.
Cc1cc(N/N=C/c2ccc([N+](=O)[O-])o2)nc2ccccc12	.	.	.	+
CCCCn1nnnc1C(c1cc2ccccc2o1)N1CCN(c2cc(C)nc3ccccc23)CC1 (stereo not given)	/	/	.	.
CN1CCc2c(sc(NC(=O)c3ccc(S(=O)(=O)N4CCCCCC4)cc3)c2C(N)=O)C1	/	.	.	+
C#CCOCC1CN(C)C(=O)O1 (stereo not given)	/	.	.	.
CC(C)N1CCc2c(sc(NC(=O)c3ccco3)c2C(N)=O)C1	/	.	.	+
CC(C)=CCC[C@H](C)C[C@@H]1Cc2[nH][nH]c(=O)c2[C@@H](c2ccc(F)cc2)O1	/	/	.	.
O=[N+]([O-])c1cccn2cc(-c3ccc(Br)cc3)nc12	.	.	.	+
COc1ccccc1Cc1c(-c2ccc(Cl)cc2)nc2c(Cl)cc(C(F)(F)F)cn12	/	/	.	.
C/C(=N\N=C(/N)SC1CC(=O)N(c2cccc(Cl)c2)C1=O)c1cccs1 (stereo not given)	.	.	.	.
CCOC(=O)C1=C(c2ccccc2)N=c2s/c(=C\c3ccco3)c(=O)n2C1c1cccs1 (stereo not given)	.	.	.	.
CCc1cc(SC#N)cc(C)c1N	.	.	.	.
CCC(=O)NC(c1cc(Cl)c2ccccc2c1O)C(C)C (stereo not given)	/	.	.	+
O=C(Nc1nc2ccccc2s1)C1c2ccccc2Oc2ccccc21	.	.	.	+
